Results reported in PubChem BioAssay AID1224921 (Broad Institute, 2016).
Screen size: about 1,400 compounds; about 350 (25%) were called active. Inconclusive results (about 2%) are left out. How the calls were made is not given here. The list is a sample of the results. Results with a measured potency or affinity are listed apart.

test: C. difficile growth inhibition, confirmation, 4-point retest (AID 1224921); settings: Clostridioides difficile clinical isolate growth, OD600, 24 h, stronger effect = lower value; at 30 µM unless noted;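 further: plate controls were DMSO wells for no effect and levofloxacin 16 µg/mL wells for full effect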

Max activity, inactive:
Cc1ccc(-c2ccc3c(c2)O[C@H](CN(C)Cc2ccncc2)[C@@H](C)CN([C@H](C)CO)S3(=O)=O)cc1 -11.4% [at 8 µM]
CO[C@@H]1CN(C)C(=O)c2ccc(NC(=O)C3CC3)cc2OC[C@@H](C)N(Cc2cncnc2)C[C@@H]1C -9.09% [at 1.95 µM]
CCCC#Cc1ccc2c(c1)O[C@@H](CN(C)C(=O)c1ccccc1F)[C@@H](C)CN([C@@H](C)CO)S2(=O)=O 23.4%
C[C@@H]1CN([C@@H](C)CO)C(=O)Cc2cc(NC(=O)c3ccncc3)ccc2O[C@H]1CN(C)Cc1ccc(Cl)c(Cl)c1 36.8% [at 8 µM]
COc1ccc(CNC(=O)C[C@H]2CC[C@H](NC(=O)c3cccc(F)c3)[C@@H](CO)O2)cc1 -5.36% [at 1.95 µM]
C[C@H]1CCCCO[C@H](CN(C)Cc2ccc3c(c2)OCO3)[C@@H](C)CN([C@@H](C)CO)C(=O)c2cc(NC(=O)Nc3ccc(F)cc3)ccc2O1 29.6%
O=C(NCCc1ccccc1)[C@@H]1[C@@H](CO)[C@@H]2Cn3c(cccc3=O)[C@H]1N2C(=O)C1CC1 -6.59%
CCCN1C[C@H](C)[C@@H](OC)CN(C)C(=O)c2ccc(NC(=O)Nc3c(C)noc3C)cc2OC[C@H]1C 6.66%
CO[C@H]1CN(C)C(=O)c2cc(NC(=O)Nc3ccc(Cl)cc3)ccc2OC[C@H](C)N(C(=O)Nc2c(C)noc2C)C[C@@H]1C -13% [at 8 µM]
Cc1ccc(-c2ccc3c(c2)O[C@H](CN(C)Cc2cccnc2)[C@@H](C)CN([C@H](C)CO)S3(=O)=O)cc1 31.7%
CO[C@@H]1CN(C)C(=O)c2ccc(NS(=O)(=O)c3ccc(C)cc3)cc2OC[C@@H](C)N(C(=O)NC(C)C)C[C@H]1C 14.4%
CCCN1C[C@H](C)[C@H](OC)CN(C)C(=O)c2cc(NC(=O)CC)ccc2OC[C@@H]1C 7.21% [at 8 µM]
O=C(C[C@@H]1C=C[C@@H](NC(=O)Cc2ccccn2)[C@H](CO)O1)NCCCN1CCOCC1 2.76% [at 0.5 µM]
CC(C)CC#Cc1ccc2c(c1)O[C@@H](CN(C)Cc1ccncc1)[C@H](C)CN([C@@H](C)CO)S2(=O)=O 29.7%
COc1ccc(-c2ccc([C@@H]3[C@@H](CO)N(C(=O)C4CCCC4)[C@H]3C#N)cc2)cc1 25% [at 7.5 µM]
CCCC(=O)Nc1ccc2c(c1)C(=O)N(C)C[C@H](OC)[C@H](C)CN(Cc1ccc(F)cc1)[C@@H](C)CO2 17.3%
C[C@@H]1CN([C@H](C)CO)C(=O)c2cc(C#Cc3ccccc3F)cnc2O[C@@H]1CN(C)C(=O)C1CCOCC1 17.1%
COc1cccc(C#Cc2cnc3c(c2)C(=O)N([C@H](C)CO)C[C@@H](C)[C@H](CN(C)C)O3)c1 6.76%
COc1cccc(C#Cc2cnc3c(c2)C(=O)N([C@@H](C)CO)C[C@H](C)[C@@H](CN(C)C)O3)c1 -9.5% [at 1.95 µM]
CC(=O)N(C)C[C@H]1Oc2ncc(C#Cc3ccccc3F)cc2C(=O)N([C@@H](C)CO)C[C@@H]1C 60.6%
CCNC(=O)C[C@H]1C=C[C@H](NS(=O)(=O)c2ccc(F)cc2)[C@H](CO)O1 -12%
O=C(C[C@@H]1C[C@H]2c3cc(NC(=O)Nc4ccc(C(F)(F)F)cc4)ccc3O[C@H]2[C@@H](CO)O1)NCc1ccc2c(c1)OCO2 -23.2% [at 8 µM]
CO[C@@H]1CN(C)C(=O)c2ccc(NS(=O)(=O)c3ccccc3C)cc2OC[C@@H](C)N(S(C)(=O)=O)C[C@H]1C -12.6% [at 8 µM]
C[C@@H]1CN([C@@H](C)CO)S(=O)(=O)c2ccc(C#Cc3ccc(F)cc3)cc2O[C@@H]1CN(C)C(=O)NC1CCCCC1 -4.75% [at 8 µM]
C[C@@H]1CN([C@@H](C)CO)C(=O)c2cc(NS(=O)(=O)c3ccc(Cl)cc3)ccc2O[C@@H]1CN(C)Cc1ccccc1 18.9%
CO[C@@H]1CN(C)C(=O)c2cc(NC(=O)C3CCOCC3)ccc2OC[C@H](C)N(C(=O)c2ccccc2)C[C@H]1C -8.41% [at 0.5 µM]
CO[C@H]1CN(C)C(=O)c2ccc(NC(=O)C3CCC3)cc2OC[C@H](C)N(C(=O)CN(C)C)C[C@H]1C -8.4%
CO[C@H]1CN(C)C(=O)c2cc(NC(=O)C3CC3)ccc2OC[C@H](C)N(C(=O)c2ccccn2)C[C@@H]1C 5.91%
CO[C@@H]1CN(C)C(=O)c2ccc(NC(=O)C3CCC3)cc2OC[C@H](C)N(C(=O)CN(C)C)C[C@@H]1C -13.6% [at 0.5 µM]
CO[C@H]1CN(C)C(=O)c2cc(NC(=O)C3CCOCC3)ccc2OC[C@@H](C)N(C(=O)c2ccccc2)C[C@H]1C -10.4% [at 1.95 µM]
CO[C@H]1CN(C)C(=O)c2cc(NC(=O)C3CCOCC3)ccc2OC[C@H](C)N(C(=O)c2ccccc2)C[C@H]1C -6.51%
C[C@H]1CN([C@@H](C)CO)S(=O)(=O)c2ccc(C#CCC3CCCC3)cc2O[C@@H]1CN(C)C(=O)CC1CC1 19.7% [at 8 µM]
CO[C@H]1CN(C)C(=O)c2ccc(NC(=O)c3nc4ccccc4s3)cc2OC[C@H](C)N(Cc2cccnc2)C[C@H]1C 37.7%
CO[C@@H]1CN(C)C(=O)c2cc(NC(=O)Nc3ccccc3Cl)ccc2OC[C@@H](C)N(S(C)(=O)=O)C[C@H]1C -12.2% [at 0.5 µM]
O=C(CN1CCOCC1)N[C@@H]1CC[C@@H](CCNS(=O)(=O)c2ccccc2F)O[C@@H]1CO -8.89% [at 0.5 µM]
C[C@@H]1CN([C@@H](C)CO)C(=O)c2ccccc2-c2ccccc2CO[C@H]1CN(C)S(=O)(=O)c1ccc(Cl)cc1 33.2% [at 35 µM]
C[C@H](CO)N1C[C@H](C)[C@H](CN(C)S(=O)(=O)c2ccccc2)Oc2ccc(NC(=O)Nc3cccc4ccccc34)cc2C1=O -17.7% [at 8 µM]
C[C@@H]1CN([C@@H](C)CO)C(=O)c2cccc(NC(=O)Nc3ccc(F)cc3)c2O[C@H]1CN(C)CC1CCCCC1 13.5% [at 8 µM]
C[C@H](CO)N1C[C@H](C)[C@H](CN(C)C(=O)NC2CCCCC2)Oc2c(NC(=O)Nc3ccc(C(F)(F)F)cc3)cccc2C1=O 35.7% [at 1.95 µM]
C[C@@H]1CN([C@H](C)CO)C(=O)c2cccc(NC(=O)Nc3ccc(C(F)(F)F)cc3)c2O[C@H]1CN(C)Cc1ccc2c(c1)OCO2 43.4% [at 8 µM]
C[C@H](CO)N1C[C@H](C)[C@@H](CN(C)Cc2ccc3c(c2)OCO3)Oc2c(NC(=O)Nc3ccc(C(F)(F)F)cc3)cccc2C1=O 43.3%
CCCC(=O)Nc1ccc2c(c1)OC[C@H](C)N(CCc1ccccc1)C[C@@H](C)[C@@H](OC)CN(C)C2=O -11.5% [at 0.5 µM]
C[C@@H]1CN([C@@H](C)CO)C(=O)Cc2cc(N(C)C)ccc2O[C@H]1CN(C)Cc1ccc(-c2ccccc2)cc1 20.5% [at 8 µM]
C#CCNC(=O)C1=C[C@H](c2cn(C(C)=O)c3ccccc23)C[C@H](OCc2ccc(CO)cc2)O1 -9.52% [at 0.5 µM]
O=C(N[C@H]1C=C[C@@H](CC(=O)N2CCOCC2)O[C@@H]1CO)c1cccc(F)c1 -5.96%
C[C@@H]1CCCCO[C@H](CN(C)CC2CC2)[C@H](C)CN([C@@H](C)CO)C(=O)c2cc(NC(=O)Nc3cccc4ccccc34)ccc2O1 13.7%
CCc1cnc(N2[C@H](CO)[C@H](c3ccc(C#CC(C)C)cc3)[C@@H]2C#N)s1 17% [at 1.95 µM]
CC(C)CC#Cc1ccc2c(c1)O[C@H](CN(C)Cc1cccnc1)[C@@H](C)CN([C@H](C)CO)S2(=O)=O 42.9%
CC(C)Cc1ccc(CN2CC[C@@H](NC(=O)c3ccccc3)C2)cc1 20.1% [at 8 µM]
C[C@H](CO)N1C[C@H](C)[C@@H](CN(C)C(=O)Nc2ccc(C(F)(F)F)cc2)Oc2c(NC(=O)c3ccc(-c4nccs4)cc3)cccc2C1=O 7.84%
O=C(NCC[C@@H]1CC[C@H](NC(=O)Nc2cc(F)ccc2F)[C@H](CO)O1)Nc1ccc(Cl)cc1 -10.4% [at 0.5 µM]
CC(C)NC(=O)NCC[C@H]1CC[C@@H](NS(=O)(=O)c2ccc(Oc3ccccc3)cc2)[C@@H](CO)O1 13.9% [at 35 µM]
O=C(C[C@@H]1CC[C@H](NC(=O)Nc2cc(F)ccc2F)[C@H](CO)O1)NCc1ccc2c(c1)OCO2 4.18% [at 8 µM]
Cc1ccc(S(=O)(=O)N[C@H]2CC[C@H](CCNS(=O)(=O)Cc3ccccc3)O[C@H]2CO)cc1 -13.6% [at 7.5 µM]
CC(C)NC(=O)NCC[C@H]1CC[C@@H](NS(=O)(=O)c2ccc(Oc3ccccc3)cc2)[C@H](CO)O1 9.67%
O=S(=O)(NCC[C@H]1CC[C@H](NS(=O)(=O)c2ccccc2Cl)[C@H](CO)O1)c1ccc(Cl)cc1 10% [at 7.5 µM]
CC(C)CC#Cc1ccc2c(c1)O[C@@H](CN(C)C(=O)c1ccccc1)[C@@H](C)CN([C@@H](C)CO)S2(=O)=O 35.1%
